The results in this text go back to ChEMBL document CHEMBL5724796, “Tm Shift (DSF) assay results for EUbOPEN Chemogenomics Library” (2024).

Each structure is given as a SMILES string.

Holding throughout (settings): Compound concentration 20.0 uM
The target in assay [1] is Tyrosine-protein kinase ABL1 (Homo sapiens) (UniProt P00519).
Assay [2] deals with Bromodomain-containing protein 4 (Homo sapiens) (UniProt O60885).
The target in assay [3] is Cyclin-dependent kinase 2 (Homo sapiens) (UniProt P24941).
Assay [4] concerns the target Casein kinase I isoform delta (Homo sapiens) (UniProt P48730).
Assay [5] addresses Glycogen synthase kinase-3 beta (Homo sapiens) (UniProt P49841).
The target of assay [6] is Mitogen-activated protein kinase 1 (Homo sapiens) (UniProt P28482).
The target of assay [7] is T1, Aurora kinase A (Homo sapiens) (UniProt O14965).
T1 sequence (whole entry): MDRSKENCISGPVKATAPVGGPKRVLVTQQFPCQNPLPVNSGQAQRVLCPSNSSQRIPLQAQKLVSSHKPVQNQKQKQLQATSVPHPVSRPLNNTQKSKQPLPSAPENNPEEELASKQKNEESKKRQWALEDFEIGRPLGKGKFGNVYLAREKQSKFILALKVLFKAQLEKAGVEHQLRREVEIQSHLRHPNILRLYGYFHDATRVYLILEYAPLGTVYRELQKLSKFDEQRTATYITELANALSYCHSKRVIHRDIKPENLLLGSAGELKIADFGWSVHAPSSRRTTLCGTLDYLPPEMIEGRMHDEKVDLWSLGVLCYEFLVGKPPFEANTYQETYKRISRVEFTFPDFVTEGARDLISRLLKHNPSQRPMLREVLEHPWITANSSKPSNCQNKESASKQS

The target of assay [8] is T2, Transcription intermediary factor 1-alpha (Homo sapiens) (UniProt O15164).
T2 sequence (whole entry): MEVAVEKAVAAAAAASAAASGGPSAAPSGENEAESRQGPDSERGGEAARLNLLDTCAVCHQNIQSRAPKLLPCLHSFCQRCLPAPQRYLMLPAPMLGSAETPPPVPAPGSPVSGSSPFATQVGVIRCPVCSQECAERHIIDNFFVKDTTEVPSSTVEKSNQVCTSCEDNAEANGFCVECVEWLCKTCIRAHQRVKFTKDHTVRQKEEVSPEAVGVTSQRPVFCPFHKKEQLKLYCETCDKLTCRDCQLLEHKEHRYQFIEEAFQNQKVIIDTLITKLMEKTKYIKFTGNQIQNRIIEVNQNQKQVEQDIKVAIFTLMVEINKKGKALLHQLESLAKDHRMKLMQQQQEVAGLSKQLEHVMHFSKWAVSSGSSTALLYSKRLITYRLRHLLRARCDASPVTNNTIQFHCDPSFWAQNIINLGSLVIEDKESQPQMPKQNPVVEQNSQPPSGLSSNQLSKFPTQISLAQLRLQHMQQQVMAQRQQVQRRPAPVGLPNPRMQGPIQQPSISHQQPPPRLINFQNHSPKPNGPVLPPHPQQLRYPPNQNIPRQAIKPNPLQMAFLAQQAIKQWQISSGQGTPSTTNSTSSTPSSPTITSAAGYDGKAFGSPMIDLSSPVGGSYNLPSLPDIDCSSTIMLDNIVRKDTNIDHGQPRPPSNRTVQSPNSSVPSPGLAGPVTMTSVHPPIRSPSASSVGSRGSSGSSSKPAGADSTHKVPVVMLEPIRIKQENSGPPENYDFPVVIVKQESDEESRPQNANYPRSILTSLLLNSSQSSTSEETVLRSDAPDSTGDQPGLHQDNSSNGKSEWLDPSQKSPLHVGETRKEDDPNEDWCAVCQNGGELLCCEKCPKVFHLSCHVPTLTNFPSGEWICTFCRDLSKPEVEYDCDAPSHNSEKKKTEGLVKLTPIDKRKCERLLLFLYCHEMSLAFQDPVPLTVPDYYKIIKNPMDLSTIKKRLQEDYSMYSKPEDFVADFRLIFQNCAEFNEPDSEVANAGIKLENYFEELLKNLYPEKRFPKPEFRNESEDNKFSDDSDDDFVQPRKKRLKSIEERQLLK

Sequence of Tyrosine-protein kinase ABL1 (Homo sapiens) (P00519 whole entry): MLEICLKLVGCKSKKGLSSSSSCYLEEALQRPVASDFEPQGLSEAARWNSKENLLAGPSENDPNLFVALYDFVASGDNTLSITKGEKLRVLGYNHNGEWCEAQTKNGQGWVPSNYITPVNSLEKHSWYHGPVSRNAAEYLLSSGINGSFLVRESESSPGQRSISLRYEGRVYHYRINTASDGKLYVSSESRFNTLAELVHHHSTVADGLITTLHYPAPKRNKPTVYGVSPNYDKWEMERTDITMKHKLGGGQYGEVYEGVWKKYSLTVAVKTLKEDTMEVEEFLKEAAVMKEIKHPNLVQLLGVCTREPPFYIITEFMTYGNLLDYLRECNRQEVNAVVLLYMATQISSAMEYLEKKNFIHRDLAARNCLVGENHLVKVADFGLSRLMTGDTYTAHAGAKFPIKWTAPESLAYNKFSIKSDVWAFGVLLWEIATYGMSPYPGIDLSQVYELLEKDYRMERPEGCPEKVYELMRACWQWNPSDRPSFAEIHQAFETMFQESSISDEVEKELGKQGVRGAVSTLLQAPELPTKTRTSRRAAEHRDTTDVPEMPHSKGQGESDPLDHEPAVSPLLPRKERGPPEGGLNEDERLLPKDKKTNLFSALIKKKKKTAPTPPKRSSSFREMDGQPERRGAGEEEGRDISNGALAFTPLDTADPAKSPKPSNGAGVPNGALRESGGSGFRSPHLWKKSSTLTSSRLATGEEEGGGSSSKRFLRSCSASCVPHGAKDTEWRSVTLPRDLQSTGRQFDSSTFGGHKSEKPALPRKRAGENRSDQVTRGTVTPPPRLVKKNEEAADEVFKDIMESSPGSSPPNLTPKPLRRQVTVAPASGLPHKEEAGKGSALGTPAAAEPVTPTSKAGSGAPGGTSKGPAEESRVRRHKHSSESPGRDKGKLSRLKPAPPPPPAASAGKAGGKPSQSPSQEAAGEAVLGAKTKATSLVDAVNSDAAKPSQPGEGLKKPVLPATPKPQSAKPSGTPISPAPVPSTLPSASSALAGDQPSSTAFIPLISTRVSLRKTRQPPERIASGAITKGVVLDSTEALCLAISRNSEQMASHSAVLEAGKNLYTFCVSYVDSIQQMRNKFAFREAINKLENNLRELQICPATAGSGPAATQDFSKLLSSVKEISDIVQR
Sequence of Mitogen-activated protein kinase 1 (Homo sapiens) (P28482 whole entry): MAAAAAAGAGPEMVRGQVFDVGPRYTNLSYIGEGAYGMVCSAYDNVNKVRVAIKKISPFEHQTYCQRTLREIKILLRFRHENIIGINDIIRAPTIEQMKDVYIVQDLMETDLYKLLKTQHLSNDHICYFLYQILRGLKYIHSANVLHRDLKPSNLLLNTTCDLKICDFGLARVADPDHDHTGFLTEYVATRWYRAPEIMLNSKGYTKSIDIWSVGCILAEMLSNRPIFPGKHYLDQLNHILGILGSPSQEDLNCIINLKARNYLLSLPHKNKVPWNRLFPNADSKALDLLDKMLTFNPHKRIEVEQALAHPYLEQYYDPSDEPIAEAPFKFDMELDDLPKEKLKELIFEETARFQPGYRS
Sequence of Casein kinase I isoform delta (Homo sapiens) (P48730 whole entry, looked up, canonical isoform): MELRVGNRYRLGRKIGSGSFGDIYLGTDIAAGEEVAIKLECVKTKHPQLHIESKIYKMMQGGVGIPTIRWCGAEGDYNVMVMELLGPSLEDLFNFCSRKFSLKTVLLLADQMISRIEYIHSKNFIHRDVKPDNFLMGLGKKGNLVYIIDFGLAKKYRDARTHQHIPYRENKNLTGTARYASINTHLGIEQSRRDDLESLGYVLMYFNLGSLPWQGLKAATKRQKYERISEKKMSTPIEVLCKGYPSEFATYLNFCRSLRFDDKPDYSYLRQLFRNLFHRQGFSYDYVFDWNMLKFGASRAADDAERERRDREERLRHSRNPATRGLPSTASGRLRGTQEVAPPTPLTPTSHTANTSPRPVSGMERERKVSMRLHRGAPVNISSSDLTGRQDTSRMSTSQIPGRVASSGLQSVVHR
Sequence of Glycogen synthase kinase-3 beta (Homo sapiens) (P49841 whole entry, looked up): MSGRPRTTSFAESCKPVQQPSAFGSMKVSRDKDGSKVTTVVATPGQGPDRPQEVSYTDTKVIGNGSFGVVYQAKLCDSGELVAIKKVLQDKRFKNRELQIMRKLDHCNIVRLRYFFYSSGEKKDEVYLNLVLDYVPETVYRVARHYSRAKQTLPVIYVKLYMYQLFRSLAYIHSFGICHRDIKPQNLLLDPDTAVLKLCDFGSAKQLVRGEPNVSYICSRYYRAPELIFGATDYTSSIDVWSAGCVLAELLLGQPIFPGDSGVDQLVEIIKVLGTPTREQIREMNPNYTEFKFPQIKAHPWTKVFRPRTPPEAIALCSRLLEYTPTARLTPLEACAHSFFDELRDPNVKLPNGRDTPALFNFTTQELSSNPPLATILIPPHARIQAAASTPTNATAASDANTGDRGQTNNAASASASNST

Take `CCNC(=O)c1cc2c(-c3cc(C(C)(C)O)ccc3Oc3c(C)cc(F)cc3C)cn(C)c(=O)c2[nH]1`: the ΔTm is 0.23 °C in assay [1]; 11.1 °C in assay [2]; 0.42 °C in assay [3]; -0.31 °C in assay [4]; -0.33 °C in assay [5]; 1.43 °C in assay [6]. The thermal shift (ΔTm) in assay [7] was -2.76 °C; in assay [8] it was 0.91 °C.

As for `COc1c(CN)cc(CN)cc1OCCCN1Cc2ccccc2C1`, the shift in melting temperature (ΔTm) in assay [1] is 0.19 °C; in assay [2] it was -1.72 °C; in assay [3], -0.14 °C; in assay [4] it was -0.24 °C; in assay [5] it was -0.15 °C; in assay [6], 0.22 °C. Also, the results for the ΔTm in assay [7] and in assay [8] were -2.26 °C and 0.95 °C, respectively.

As to `CC(C)N(C[C@H]1O[C@@H](n2cnc3c(N)ncnc32)[C@H](O)[C@@H]1O)[C@H]1C[C@@H](CCc2nc3cc(C(C)(C)C)ccc3[nH]2)C1`, the ΔTm in assay [1] is 0.52 °C; in assay [2], -1.59 °C; in assay [3], 0.63 °C; in assay [4], 0.57 °C; in assay [5], -0.47 °C; in assay [6], -0.02 °C. Besides, the ΔTm in assay [7] is 0.32 °C; in assay [8], -0.97 °C.

As to `COc1cc2c(cc1OC)[C@H]1C[C@@H](O)[C@H](CC(C)C)CN1CC2`, the ΔTm was 0.04 °C in assay [1]; 1.89 °C in assay [2]; 0.25 °C in assay [3]; -0.17 °C in assay [4]; -0.88 °C in assay [5]; 0.59 °C in assay [6]. In addition, the ΔTm was -0.72 °C in assay [7] and 0.12 °C in assay [8].

Consider `O=C(O)CCNC(=S)NCCCC[C@H](NS(=O)(=O)c1cccc(F)c1)C(=O)N[C@@H](Cc1c[nH]c2ccccc12)C(=O)NC1CCC1`, for which the ΔTm was 0.2 °C in assay [1]; -3.5 °C in assay [2]; -0.16 °C in assay [3]; -0.24 °C in assay [4]; -0.19 °C in assay [5]; 0.22 °C in assay [6]. Moreover, the results for the ΔTm in assay [7] and in assay [8] were -2.13 °C and -1.96 °C, respectively.

Regarding `CNCCC(Oc1ccccc1OC)c1ccccc1` (stereo not drawn), the ΔTm is 0.01 °C in assay [1]; -1.45 °C in assay [2]; -0.03 °C in assay [3]; -0.42 °C in assay [4]; -0.93 °C in assay [5]; 0.05 °C in assay [6]. The ΔTm in assay [7] was -1.7 °C; in assay [8], 0.03 °C.

In the case of `O=C(NCC(=O)N1CCCCC1)Nc1ccc2nnsc2c1`, the ΔTm is 0.46 °C in assay [1]; -0.58 °C in assay [2]; 0.28 °C in assay [3]; 0.06 °C in assay [4]; 0.23 °C in assay [5]; -0.52 °C in assay [6]. The ΔTm is -0.71 °C in assay [7] and 0.08 °C in assay [8].

With `Cc1sc(C(=O)c2cncnc2N[C@@H]2C[C@H](COS(N)(=O)=O)[C@@H](O)C2)cc1[C@@H]1NCCc2ccc(Cl)cc21`, the ΔTm in assay [1] was 0.03 °C; in assay [2] it was -0.2 °C; in assay [3], -0.03 °C; in assay [4] it was -0.1 °C; in assay [5], -1.26 °C; in assay [6], 0.53 °C. The shift in melting temperature (ΔTm) in assay [7] was -1.12 °C; in assay [8], 0.42 °C.

For the compound `O=C(NO)c1cnc(NC2(c3ccccc3)CC2)nc1`, the ΔTm in assay [1] is -0.47 °C; in assay [2], -1.48 °C; in assay [3] it was 0.47 °C; in assay [4] it was 0.23 °C; in assay [5], -0.05 °C; in assay [6] it was -0.3 °C. Further, the ΔTm in assay [7] is -0.41 °C; in assay [8] it was -1.75 °C.

In the case of `Cc1ccc2[nH]c3c(c2c1)CCCC3C(N)=O` (stereo not drawn), the shift in melting temperature (ΔTm) in assay [1] was 0.45 °C; in assay [2] it was -2.26 °C; in assay [3], 0.06 °C; in assay [4], -0.29 °C; in assay [5], -0.37 °C; in assay [6], 0.52 °C. Further, the ΔTm was -2.14 °C in assay [7] and -1.11 °C in assay [8].

As to `CC(C)c1c(-c2ccccc2)[nH]c2c(C#N)cnn2c1=O`, the ΔTm in assay [1] was 0.72 °C; in assay [2], -2.81 °C; in assay [3], 0.4 °C; in assay [4], -0.22 °C; in assay [5], -0.15 °C; in assay [6], 0.17 °C. Further, the ΔTm was -1.64 °C in assay [7] and -0.06 °C in assay [8].
